Data published in PubChem BioAssay (NCATS).
Inconclusive results are not listed. The source made the active and inactive calls. Calls follow the shape of the dose curve; as a rule, active = well fitted curve in the direction sought with a large enough effect; inconclusive = small, poorly fitted or top-dose-only effect, or another doubt; inactive = no such curve, though single readings can be large; an effect the other way counts as inactive or inconclusive.

Key:
[1] = target: Cellular tumor antigen p53 (Homo sapiens) (UniProt P04637); experiment: Primary qHTS for small molecule compounds that upregulate eGFP-tagged delta133p53alpha (in N-terminal) cells. (AID 2060322); details: NCI-H358 eGFP-delta133p53alpha fluorescence, 24 h; activation: active compounds read high;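 also: series mostly up to about 56 µM; 0% = DMSO vehicle and 100% = reference activator; nearly all actives have a fitted effect of over 75% in size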
Chain of Cellular tumor antigen p53 (Homo sapiens) (P04637 whole entry, looked up): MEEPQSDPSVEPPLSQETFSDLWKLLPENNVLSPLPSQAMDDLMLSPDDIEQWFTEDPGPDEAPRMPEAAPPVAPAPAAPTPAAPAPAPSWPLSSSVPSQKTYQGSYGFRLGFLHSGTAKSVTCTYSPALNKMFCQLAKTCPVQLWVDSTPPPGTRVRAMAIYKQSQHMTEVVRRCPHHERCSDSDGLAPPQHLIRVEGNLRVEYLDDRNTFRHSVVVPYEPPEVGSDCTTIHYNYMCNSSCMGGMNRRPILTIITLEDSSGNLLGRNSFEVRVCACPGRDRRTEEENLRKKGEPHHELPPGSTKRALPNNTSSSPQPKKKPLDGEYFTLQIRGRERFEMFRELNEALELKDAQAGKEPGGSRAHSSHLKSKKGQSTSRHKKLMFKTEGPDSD
Outline: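 NCI-H358 cells pre-induced 24 h with 10 ng/ml doxycycline to express N-terminal eGFP-delta133p53alpha, then dosed 24 h at 37C without doxycycline; fixed, Hoechst-stained, GFP intensity by laser scanning cytometry, normalized to DMSO (0%) and 57.5 uM 5-azacytidine (100%).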

[2] = target: Aldehyde dehydrogenase, mitochondrial (Homo sapiens) (UniProt P05091); experiment: qHTS for Inhibitors of the Aldehyde Dehydrogenase Family (ALDH2) Primary screen (AID 2061308);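 also: plate controls were vehicle for no effect and reference inhibitor for full effect; nearly all actives have a fitted effect of over 55% in size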
[3] = target: Retinaldehyde dehydrogenase 3 (Homo sapiens) (UniProt P47895); experiment: qHTS for Inhibitors of the Aldehyde Dehydrogenase Family (ALDH1A3) Primary screen (AID 2061315);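 also: plate controls were DMSO vehicle for no effect and reference inhibitor for full effect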

C=C[C@@H]1[C@H](O[C@@H]2O[C@H](CO)[C@@H](O)[C@H](O)[C@H]2O)OC=C(C(=O)O)[C@H]1CCOC(=O)/C=C/c1ccc(O)c(O)c1
inactive: activation [1] -7.63% | Potency [2] | Potency [3]

COC(=O)C1=CO[C@@H](O[C@@H]2O[C@H](CO)[C@@H](O)[C@H](O)[C@H]2O)[C@H]2[C@@H]1C=C[C@@]21C=C([C@H](C)O)C(=O)O1
inactive: activation [1] 13.4% | Potency [2] | Potency [3]

C/C=C(\C)C(=O)OC1C(C)C2(O)C3C=C(C)C(=O)C3CC(CO)=CC2C2C(C)(C)C12OC(C)=O (configuration not stated)
inactive: activation [1] -19.8% | Potency [2] | Potency [3]

C=C1C(=O)OC2CC(C)=C(C(C)CCCO[C@@H]3O[C@H](CO)[C@@H](O)[C@H](O)[C@H]3O)C(O)C12 (some centres not stated)
inactive: activation [1] -18.3% | Potency [2] | Potency [3]

CC1(C)CC2C(O)c3cocc3CC(C)(O)C2C1 (configuration not stated)
inactive: activation [1] -8.04% | Potency [2] | Potency [3]

CC1(C)CCC[C@@]2(C)C1[C@H](OC(=O)/C=C/C=C/C(=O)O)C=C1COC(=O)[C@@]12O (some centres not stated)
inactive: activation [1] -13% | Potency [2] | Potency [3]

C=C1CC[C@H]2[C@@H](/C=C(\C)C(=O)[C@@]3(OC(C)=O)C[C@H](C)[C@H](OC(C)=O)[C@@H]3[C@H]1OC(C)=O)C2(C)C
inactive: activation [1] -20.6% | Potency [2] | Potency [3]

C=CC(C)(O)CCC1C(C)(O)CCC2C(C)(C)CCCC21C (configuration not stated)
inactive: activation [1] 9.82% | Potency [2] | Potency [3]

O=C(O)c1ccnc(-c2cc(C(=O)NCCc3ccccc3)ccn2)c1
inactive: activation [1] 4.47% | Potency [2] | Potency [3]
